Screening data from PubChem BioAssay.
CYP2C19 activ: activators of human cytochrome P450 2C19; activation factor at 5 µM; 96,000 tested, under 10 active; AID 1025; recombinant CYP2C19, luciferin-H EGE luminescence; stronger effect = higher value; 0 = fully inhibited enzyme, 1 = untreated enzyme;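 active means activation factor of at least 2 at 5 µM in the primary screen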;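 further: 0 = wells with 2.5 mM tranylcypromine and 1 = vehicle-only wells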
CYP2C9 inh: blocks human cytochrome P450 2C9 | inhibition, % at 5 µM | P11712 | CYP2C9 Supersomes, luciferin-H conversion, luminescence | 20% of 96,000 active;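 active means blocking of liver enzyme CYP2C9 beyond about 50% at 5 µM, limit read from the data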
Target sequence (P11712 whole entry, looked up): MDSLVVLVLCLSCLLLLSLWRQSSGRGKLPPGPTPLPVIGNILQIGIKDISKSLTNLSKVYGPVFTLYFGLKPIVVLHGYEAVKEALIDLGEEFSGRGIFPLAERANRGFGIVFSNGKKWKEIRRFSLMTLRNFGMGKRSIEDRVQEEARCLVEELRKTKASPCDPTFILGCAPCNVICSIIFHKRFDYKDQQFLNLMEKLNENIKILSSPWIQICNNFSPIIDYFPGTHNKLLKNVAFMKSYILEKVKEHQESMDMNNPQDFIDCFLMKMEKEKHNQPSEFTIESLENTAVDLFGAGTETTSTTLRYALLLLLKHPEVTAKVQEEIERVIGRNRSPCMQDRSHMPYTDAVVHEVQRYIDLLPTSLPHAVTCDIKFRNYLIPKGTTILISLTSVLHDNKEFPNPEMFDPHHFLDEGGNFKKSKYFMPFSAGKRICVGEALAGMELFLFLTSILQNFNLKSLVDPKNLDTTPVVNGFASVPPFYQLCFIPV
CYP2C9 act: increases human cytochrome P450 2C9 activity | P11712 | recombinant CYP2C9, luciferin-H conversion, luminescence; stronger effect = higher value; factor 1 = untreated enzyme, 0 = blocked | activation factor at 5 µM | 1.4% of 96,000 active;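 active means activation factor of 2 or more for CYP2C9 at a 5 µM dose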;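 further: 0 = sulfaphenazole-blocked wells and 1 = vehicle-only wells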
PLAP act: activators of human placental alkaline phosphatase; P05187; purified PLAP enzyme, luminescent substrate read-out; stronger effect = higher value; activation fold at 20 µM; 1.2% of 96,000 active; in the data active means activation fold above about 2
CYP2C19 inh: inhibitors of human CYP2C19; P33261; CYP2C19 Supersomes, luciferin-H EGE luminescence, 30 min; inhibition, % at 5 µM; 21% of 96,000 active;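 active means CYP2C19 inhibition above a set limit at 5 µM in the primary screen, cut at about 50% in these data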;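 further: plate controls were negative control wells for no effect and 2.5 mM tranylcypromine positive control for full effect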
Numbers without * were called inactive. Only some compounds are listed: those with a hit (about 31% of all), similar ones and a draw of the others.

SMILES	CYP2C19 activ	CYP2C9 inh	CYP2C9 act	PLAP act	CYP2C19 inh
CSc1nnc2c3c4c(sc3nc(-n3nc(C)cc3C)n12)COC(C)(C)C4	0.9	47	0.5	1.4	12
N#Cc1cc2c(nc1SCc1ccncc1)CCC2	0	87*	0.1	1.1	100*
COc1ccc(N2CCN(C(=O)c3cn(C4CCCC4)c(=O)c4c3c3ccccc3n4C)CC2)cc1	0.2	90*	0.1	1.6	77*
CC(C)C(NC(=O)CN1C(=O)c2ccccc2S1(=O)=O)C(C)C	0.6	-4	1	1	36
Cc1cccc2cc(CN(CC3CCCO3)C(=O)c3ccncc3)c(=O)[nH]c12 (stereo not drawn)	0.1	83*	0.2	1.2	89*
COc1ccc(S(=O)(=O)N(CC(=O)NC(C)C)Cc2ccccc2)cc1	0.5	50*	0.5	1.1	52*
Cc1cc(C)n2c(SCC(=O)Nc3ccc(Cl)cn3)nnc2n1	0.6	16	0.8	1.1	36
Cc1csc(NC(=O)CNC(=O)OCc2ccccc2)n1	1	0	1	0.8	0
Cc1nnsc1NC(=O)OCc1ccccc1Cl	0.2	28	0.7	1	76*
CCN=c1scc(C)n1/N=C/c1ccsc1	0.4	38	0.6	1.4	60*
CCCOc1ccc(C2C(C(=O)c3ccco3)=C(O)C(=O)N2CCCn2ccnc2)cc1 (stereo not drawn)	0.7	61*	0.4	1.5	25
COC(=O)c1cc(C(=O)Nc2cc(C)ccn2)cc([N+](=O)[O-])c1	0.9	26	0.7	0.9	13
CCOc1ccccc1C(=O)NC1CC2CCCC(C1)N2Cc1nnnn1Cc1ccco1 (stereo not drawn)	0.1	98*	0	1.6	88*
CN(C)S(=O)(=O)c1ccc(C(=O)Nc2nnc(-c3ccc4c(c3)CCCC4)o2)cc1	1	14	0.9	1.2	1
COc1ccc(-c2n[nH]c3c2C(c2ccc(OC)c(OC)c2)N(c2ccccc2)C3=O)cc1 (stereo not drawn)	0.7	43	0.6	2.4*	34
O=P1(Nn2cnnc2)C=C(c2ccccc2)OC(c2ccccc2)=C1	1	-22	1.2	1.1	-4
CCc1cc2c(C)cc(=O)oc2cc1OC(=O)C1CCCN1C(=O)OC(C)(C)C (stereo not drawn)	0.7	39	0.6	1.5	30
CCn1ncc(C2=NOC(C(=O)Nc3cc(OC)c(Cl)cc3OC)C2)c1C (stereo not drawn)	0.7	-20	1.2	0.8	30
CCCS(=O)(=O)C(=C1NCCO1)S(=O)(=O)CCC	0.9	4	1	1	7
NC(=O)NCC12CC3CC(CC(C3)C1)C2	1	-6	1.1	1.1	1
COCC(=O)NCc1ccc2c(c1)OCO2	1.1	-7	1.1	0.9	-12
CCC(C)NC(=O)CO/N=C/c1ccc(C(=O)OC)cc1 (stereo not drawn)	0.7	69*	0.3	0.8	31
O=C(CC(C(=O)N1CCc2ccccc21)n1ccnc1)N1CCc2ccccc2C1 (stereo not drawn)	0.3	50	0.5	1.4	73*
Cc1ccc2c(c1)nnn2C1CCN(CC(=O)N2c3ccccc3CC2C)CC1 (stereo not drawn)	0.7	-15	1.2	1.5	30
Cc1ccc(S(=O)(=O)N2CCC(C(=O)NCCN3CCCCCC3)CC2)cc1	0.8	25	0.8	2.1*	21
SMILES	CYP2C19 activ	CYP2C9 inh	CYP2C9 act	PLAP act	CYP2C19 inh
Cc1oc(-c2ccccc2)nc1CS(=O)CC(=O)N1CCc2ccccc2C1 (stereo not drawn)	0.4	68*	0.3	1.6	61*
O=C(Cn1c(C(F)(F)F)nc2ccccc21)Nc1ccccc1N1CCOCC1	0.6	82*	0.2	1.9	38
Cc1cc(C)n(-c2nc3c(c(=O)n(C)c(=O)n3C)n2C)n1	1.1	-16	1.2	1	-11
CCOC(=O)c1c(C)nc2sc(C(N)=O)c(N)c2c1-c1ccccc1	1	24	0.8	1	5
CCOc1cc(/C=N\NC(=O)c2ccc(NC(=O)CC)cc2)ccc1OC(=O)c1ccccc1	1.1	9	0.9	1	-6
CCn1c(SCC(=O)NCC2CCCO2)nnc1-c1c[nH]c2ccccc12 (stereo not drawn)	0.9	-59	1.6	1.1	12
c1ccc(N2CCN(c3ncnc4sc5c(c34)CCC5)CC2)cc1	0.2	72*	0.3	0.9	75*
COc1ccc(/C(N)=N/OC(=O)Cc2ccc(OC)c(OC)c2)cc1	0.8	65*	0.4	1.2	16
O=C(Cc1cccc2ccccc12)N/N=C/c1ccc(Sc2nc3ccccc3s2)o1	0.8	76*	0.2	1.2	16
O=C1c2ccccc2NC(c2ccc(Cl)cc2Cl)N1O (stereo not drawn)	0.8	14	0.9	1	25
CCOC(=O)C1CCN(CCC(=O)Nc2cccc(Cl)c2)CC1	0.5	75*	0.2	1.7	52*
O=C(NCN1CCc2ccccc2C1)c1cnccn1	1	-20	1.2	1	-2
COc1ccc(CCC(=O)Nc2cc(Cl)ccc2OC)cc1	0	15	0.8	0.9	100*
CCn1c(NC(=O)Nc2cccc(C)c2C)cc2sccc21	0.5	26	0.7	0.8	47
OC1CCN(c2c3c(nc4cc(-c5cccc(F)c5)nn24)CCCC3)CC1	0.7	42	0.6	1.5	29
OCCn1c(SCCOc2ccccc2F)nc2ccccc21	0.1	52*	0.5	0.8	94*
CC(=O)c1ccc(NC(=O)CSc2nccn2CCc2ccccc2)cc1	0.5	45	0.5	0.7	53*
CCN(CC)S(=O)(=O)c1cccc(C(=O)OCc2cc(=O)n3nc(C)sc3n2)c1	0.8	55*	0.4	1.1	23
Cn1c(Cc2ccccc2)nnc1SCC(=O)c1ccc(Br)s1	0.2	70*	0.3	0.9	75*
CCCOc1ccc2c(=O)c(-c3cc(C(=O)OC)oc3C)c(C)oc2c1	0.8	48	0.5	1.3	20
CCOc1ccc(N2CC(=O)N/C2=N\c2nc(C)cc(C)n2)cc1	1.1	-4	1	1.9	-7
COc1ccc(C(=O)NCCNC(=O)c2cc(OCC(F)(F)F)ccc2OCC(F)(F)F)cc1	1	10	0.9	0.9	-3
COc1cc(/C=C2/SC(=O)N(Cc3ccccc3)C2=O)ccc1OCc1ccncc1	0.2	82*	0.2	1.6	80*
COc1ccc(CNC2=CC(=O)CC(C)(C)C2)cc1	0.9	11	0.9	0.8	12
CC(=O)Nc1ccc(NC(=O)CC2Nc3cccc4cccc(c34)NC2=O)cc1 (stereo not drawn)	1	63*	0.4	1	0
Cc1cc(C)n2ncc(C(=O)NCc3cccnc3)c2n1	0.9	3	1	0.9	9
Cc1cc(SCCC(=O)O)nc2ccccc12	1.2	-25	1.2	1.3	-17
COc1cccc2cc(C(=O)C3=C(O)C(=O)N(CCN4CCOCC4)C3c3cccs3)oc12 (stereo not drawn)	1.1	-22	1.2	1.4	-10
CCN1CCCC1CNC(=O)CSc1cc(=O)n(CC)c2ccccc12 (stereo not drawn)	1.1	6	0.9	1.2	-7
COc1cccc(OC)c1C(=O)N1CCN(Cc2ccccc2C(F)(F)F)CC1	0.1	91*	0.1	1.5	94*
